Assay results as given in article PMC11006913.

Legend:
Test in all cases: PBM; 200 nM protein, PBS
Conditions in all cases: dsDNA, one strand shown
HESX1 [1] = target: HESX1 (Homo sapiens, UniProt Q9UBX0 95-180, R165K)
HESX1 [2] = target: HESX1 (Homo sapiens, UniProt Q9UBX0 95-180)
HESX1 [3] = target: HESX1 (Homo sapiens, UniProt Q9UBX0 95-180, P111T)
HOXB4 [4] = target: HOXB4 (Homo sapiens, UniProt P17483 148-234)
HOXB4 [5] = target: HOXB4 (Homo sapiens, UniProt P17483 148-234, V174I)
Chain of HOXB4 (Homo sapiens, UniProt P17483 148-234, V174I) (P17483 148-234 V174I): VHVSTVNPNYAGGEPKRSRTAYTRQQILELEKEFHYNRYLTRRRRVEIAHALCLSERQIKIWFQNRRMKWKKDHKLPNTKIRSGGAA

Chain of HESX1 (Homo sapiens, UniProt Q9UBX0 95-180, R165K) (Q9UBX0 95-180 R165K): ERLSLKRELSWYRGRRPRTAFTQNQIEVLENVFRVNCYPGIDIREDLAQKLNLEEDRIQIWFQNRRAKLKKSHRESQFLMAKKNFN
Chain of HESX1 (Homo sapiens, UniProt Q9UBX0 95-180, P111T) (Q9UBX0 95-180 P111T): as the sequence (Q9UBX0 95-180 R165K) above, with P17T, K71R counted along it
Chain of HESX1 (Homo sapiens, UniProt Q9UBX0 95-180) (Q9UBX0 95-180): as the sequence (Q9UBX0 95-180 R165K) above, with K71R counted along it
Chain of HOXB4 (Homo sapiens, UniProt P17483 148-234) (P17483 148-234): as the sequence (P17483 148-234 V174I) above, with I27V counted along it

Row | Sequence | binding signal (HESX1 [1]) | binding signal (HESX1 [2]) | binding signal (HESX1 [3]) | binding signal (HOXB4 [4]) | binding signal (HOXB4 [5])
1 | ACTTTATA | 7.59 upbm affinity estimate (log intensity, higher = more binding, comparable within an allelic series) | 7.66 upbm affinity estimate (log intensity, higher = more binding, comparable within an allelic series) | 7.41 upbm affinity estimate (log intensity, higher = more binding, comparable within an allelic series) |  | 
2 | TCCTGCCA | 6.57 upbm affinity estimate (log intensity, higher = more binding, comparable within an allelic series) | 6.47 upbm affinity estimate (log intensity, higher = more binding, comparable within an allelic series) | 6.56 upbm affinity estimate (log intensity, higher = more binding, comparable within an allelic series) |  | 
3 | CAGAACGC | 6.46 upbm affinity estimate (log intensity, higher = more binding, comparable within an allelic series) | 6.44 upbm affinity estimate (log intensity, higher = more binding, comparable within an allelic series) | 6.34 upbm affinity estimate (log intensity, higher = more binding, comparable within an allelic series) |  | 
4 | GCCGAAAC | 6.58 upbm affinity estimate (log intensity, higher = more binding, comparable within an allelic series) | 6.54 upbm affinity estimate (log intensity, higher = more binding, comparable within an allelic series) | 6.61 upbm affinity estimate (log intensity, higher = more binding, comparable within an allelic series) |  | 
5 | GAAGTCGC | 6.48 upbm affinity estimate (log intensity, higher = more binding, comparable within an allelic series) | 6.36 upbm affinity estimate (log intensity, higher = more binding, comparable within an allelic series) | 6.43 upbm affinity estimate (log intensity, higher = more binding, comparable within an allelic series) |  | 
6 | CAAGCTCA | 6.51 upbm affinity estimate (log intensity, higher = more binding, comparable within an allelic series) | 6.47 upbm affinity estimate (log intensity, higher = more binding, comparable within an allelic series) | 6.46 upbm affinity estimate (log intensity, higher = more binding, comparable within an allelic series) |  | 
7 | CCCGGAGG | 6.31 upbm affinity estimate (log intensity, higher = more binding, comparable within an allelic series) | 6.31 upbm affinity estimate (log intensity, higher = more binding, comparable within an allelic series) | 6.39 upbm affinity estimate (log intensity, higher = more binding, comparable within an allelic series) |  | 
8 | AAGGGCAC | 6.53 upbm affinity estimate (log intensity, higher = more binding, comparable within an allelic series) | 6.41 upbm affinity estimate (log intensity, higher = more binding, comparable within an allelic series) | 6.56 upbm affinity estimate (log intensity, higher = more binding, comparable within an allelic series) |  | 
9 | TGAGCGCA | 6.52 upbm affinity estimate (log intensity, higher = more binding, comparable within an allelic series) | 6.51 upbm affinity estimate (log intensity, higher = more binding, comparable within an allelic series) | 6.49 upbm affinity estimate (log intensity, higher = more binding, comparable within an allelic series) |  | 
10 | GGCGCTAC | 6.32 upbm affinity estimate (log intensity, higher = more binding, comparable within an allelic series) | 6.38 upbm affinity estimate (log intensity, higher = more binding, comparable within an allelic series) | 6.43 upbm affinity estimate (log intensity, higher = more binding, comparable within an allelic series) |  | 
11 | AGAGGAGC | 6.5 upbm affinity estimate (log intensity, higher = more binding, comparable within an allelic series) | 6.51 upbm affinity estimate (log intensity, higher = more binding, comparable within an allelic series) | 6.47 upbm affinity estimate (log intensity, higher = more binding, comparable within an allelic series) |  | 
12 | CTAGGCCC | 6.43 upbm affinity estimate (log intensity, higher = more binding, comparable within an allelic series) | 6.46 upbm affinity estimate (log intensity, higher = more binding, comparable within an allelic series) | 6.58 upbm affinity estimate (log intensity, higher = more binding, comparable within an allelic series) |  | 
13 | CCGCAAGG |  |  |  | 7.78 upbm affinity estimate (log intensity, higher = more binding, comparable within an allelic series) | 7.66 upbm affinity estimate (log intensity, higher = more binding, comparable within an allelic series)
14 | AGCCTGGG |  |  |  | 7.59 upbm affinity estimate (log intensity, higher = more binding, comparable within an allelic series) | 7.58 upbm affinity estimate (log intensity, higher = more binding, comparable within an allelic series)
15 | TATTGCCA | 7.79 upbm affinity estimate (log intensity, higher = more binding, comparable within an allelic series) | 7.9 upbm affinity estimate (log intensity, higher = more binding, comparable within an allelic series) | 7.47 upbm affinity estimate (log intensity, higher = more binding, comparable within an allelic series) |  | 
16 | CATTAGGG | 8.41 upbm affinity estimate (log intensity, higher = more binding, comparable within an allelic series) | 8.4 upbm affinity estimate (log intensity, higher = more binding, comparable within an allelic series) |  |  | 
17 | AACCTATT | 8.08 upbm affinity estimate (log intensity, higher = more binding, comparable within an allelic series) | 8.17 upbm affinity estimate (log intensity, higher = more binding, comparable within an allelic series) | 7.48 upbm affinity estimate (log intensity, higher = more binding, comparable within an allelic series) |  | 
